The test has as its system M. mycetomatis strain mm55. Particulars: 96 h, 2 µM.

This is an account of results in article PMC12670160, “A drug-repurposing screen of FDA- and EMA-approved drugs identifies two NF-κB inhibitors active against eumycetoma” (Journal of Antimicrobial Chemotherapy, 2025).

Structures can show the parent of a compound that is named as a salt. Where two headings read alike, the source gives them in different places. About 130 (2.5%) of roughly 5,300 compounds showed an effect of 50% or more. The list comes from a sample in which strong results are over-represented; it also holds similar structures and randomly drawn compounds.

Regarding `COc1ccc(C(=O)c2c(C)n(CCN3CCOCC3)c3cc(I)ccc23)cc1` [ONC0003455, am630 iodopravadoline], the “% viability” value (m. mycetomatis hyphae) was determined as 49.32%. For the molecule `NC(=S)N/N=C/c1coc2ccccc2c1=O` [ONC0001578, fpa124], the “% viability” value (m. mycetomatis hyphae) came to 55.38%. Same read-out and setting: the value for `O=C1NC(=S)NC(=O)C1C(=O)Nc1ccccc1` [ONC0002959, merbarone] was 104.2%. Same read-out and setting: the value for `COC(=O)CC[C@@H]1N=C(c2ccccn2)c2cc(Br)ccc2-n2c(C)cnc21` [ONC0001123, remimazolam benzenesulfonate] was 82.85%. Still for that read-out and setting: with `Cc1cccc(C)c1N=C1NCCCS1` [ONC0000628, xylazine] the figure was 103.4%. As for `Cc1ncc(OC[C@@]2(c3cccc(F)c3)C[C@H]2C(=O)Nc2ccc(F)cn2)c(C)n1` [ONC0001232, lemborexant], the “% viability” value (m. mycetomatis hyphae) is listed as 126.3%.

For the molecule `C[C@@H](N)C(=O)N[C@@H](CO)C(=O)N[C@H](C(=O)N[C@H](C(=O)N[C@H](C(=O)N[C@@H](CC(N)=O)C(=O)N[C@@H](Cc1ccc(O)cc1)C(=O)N[C@H](C(N)=O)[C@@H](C)O)[C@@H](C)O)[C@@H](C)O)[C@@H](C)O` [ONC0001968, dapta], for the setting “primary screen, metabolic activity vs growth control, inhibitor”, the “% viability” value amounted to 96.08%. Take `C[C@]12CC[C@H](O)C[C@@H]1CC[C@@H]1[C@H]2CC[C@]2(C)C(=O)CC[C@@H]12` [ONC0005247, epiandrosterone 3androsterone]: the “% viability” value (m. mycetomatis hyphae) is 106.6%. For the molecule `COC(=O)C1=C(C)NC(C)=C(C(=O)OCCCN2CCC(c3ccccc3)(c3ccccc3)CC2)[C@@H]1c1cccc([N+](=O)[O-])c1` [ONC0000198, dexniguldipine], the “% viability” value (m. mycetomatis hyphae) is 76.6%. Same read-out and setting: the value for `COc1cc2cc(c1Cl)N(C)C(=O)C[C@H](OC(=O)C(C)C)[C@]1(C)O[C@H]1[C@H](C)[C@@H]1C[C@@](O)(NC(=O)O1)[C@H](OC)/C=C/C=C(\C)C2` [ONC0000769, ansamitocin p3] was 44.45%; that for `C=CCN1CC[C@@]2(C)c3cc(O)ccc3C[C@H]1[C@H]2C` [ONC0000854, skf10047] was 56.88%. Turning to `COC(=O)/C=C/C(=O)N[C@@H]1CC[C@@]2(O)[C@H]3Cc4ccc(O)c5c4[C@@]2(CCN3CC2CC2)[C@H]1O5` [ONC0001459, betafunaltrexamine], the “% viability” value (m. mycetomatis hyphae) came to 48.02%. Still for that read-out and setting: with `Cc1[nH]c2ccc(O)cc2c1CCN` [ONC0000021, 2methyl5hydroxytryptamine] the figure was 80.31%; with `CN(C)CCNc1nc2cc(O)ccc2c2c1C(=O)c1ccccc1-2` [ONC0002255, tas103 dihydrochloride], 114.4%. With `COc1ccc(C(=O)c2c(C)n(CCN3CCOCC3)c3ccccc23)cc1` [ONC0001936, pravadoline], the “% viability” value (m. mycetomatis hyphae) was 72.97%. The same measure, in the same setting: with `CC(=O)NCCCOc1ccc(C(=O)N2CCC(N3C(=O)CCc4ccccc43)CC2)cc1` [ONC0002419, fuscoside] the figure was 92.96%; with `OCC(O)[C@H]1O[C@@H]2O[C@H](C(Cl)(Cl)Cl)O[C@@H]2[C@H]1O` (stereo partly shown) [ONC0004285, chloralose], 88.6%.

Take `O=C1C=C2C=C[C@@H]3C[C@@]2(O1)[C@H]1CCCCN31` [ONC0004197, securinine]: the “% viability” value (m. mycetomatis hyphae) stood at 79.41%. The same measure, in the same setting: the value for `Cc1ccc2c(c1)[C@]13CCCC[C@@H]1[C@H](C2)N(C)CC3` [ONC0001964, dimemorfan] was 96.79%. In the case of `CN(C(=O)/C=C/c1ccoc1)[C@@H]1CC[C@@]2(O)[C@H]3Cc4ccc(O)c5c4[C@@]2(CCN3CC2CC2)[C@H]1O5` [ONC0001145, nalfurafine hydrochloride], under “m. mycetomatis hyphae”, the “% viability” value stood at 84.21%. The same measure, in the same setting: with `Oc1ccc2c3c1O[C@H]1c4[nH]c5c(c4C[C@@]4(O)[C@@H](C2)N(CC2CC2)CC[C@]314)C[C@@]1(O)[C@H]2Cc3ccc(O)c4c3[C@@]1(CCN2CC1CC1)[C@H]5O4` [ONC0002653, norbinaltorphiminedihydrochloride] the figure was 66%.

As to `Oc1ccc2c3c1O[C@H]1c4oc5ccccc5c4C[C@@]4(O)[C@@H](C2)N(CC2CC2)CC[C@]314` [ONC0001439, naltriben], the “% viability” value (m. mycetomatis hyphae) turned out to be 49.95%. Consider `CC(=O)[C@H]1CC[C@H]2[C@@H]3CC[C@@H]4C[C@H](O)CC[C@]4(C)[C@H]3CC[C@]12C` [ONC0001671, allopregnanolone], for which the “% viability” value (m. mycetomatis hyphae) is 102.1%. Still for that read-out and setting: with `CC(=O)O[C@H]1CC[C@@]2(C)C(=CCC3C2CC[C@]2(C)C(=O)CCC32)C1` (stereo partly shown) [ONC0003269, prasterone acetate] the figure was 44.2%; with `Oc1ccc2c3c1O[C@H]1[C@@H](O)CC[C@@]4(O)[C@@H](C2)N(CC2CCC2)CC[C@]314` [ONC0002017, nalbuphinehcl], 86.82%. Still for that read-out and setting: with `O=C(Nc1ccccc1F)N[C@H]1N=C(c2ccccc2)c2ccccc2NC1=O` [ONC0000966, rsv604] the figure was 70.36%; with `Oc1ccc2c3c1O[C@H]1c4[nH]c5ccccc5c4C[C@@]4(O)[C@@H](C2)N(CC2CC2)CC[C@]314` [ONC0001519, naltrindole], 93.26%.

`c1ccc(CC(c2ccccc2)N2CCCCC2)cc1` (stereo not shown) [ONC0000060, 112diphenylethylpiperidine]: the “% viability” value (m. mycetomatis hyphae) is 45.07%.

As to `Ic1cncc(OC[C@@H]2CCN2)c1` [ONC0001838, 5iodoa85380], the “% viability” value (m. mycetomatis hyphae) was found to be 120.9%. The same measure, in the same setting: the value for `O=C(O)Cc1cccnc1C(=O)O` [ONC0001551, homoquinolinicacid] was 85.08%; that for `COc1ccsc1CNCC[C@@]1(c2ccccn2)CCOC2(CCCC2)C1` [ONC0001391, oliceridine hydrochloride] was 102.3%; that for `O=C(C[S+]([O-])C(c1ccccc1)c1ccccc1)NO` (stereo not shown) [ONC0001184, adrafinil] was 106.5%.

For the molecule `Clc1ccc(CO/N=C(\Cn2ccnc2)c2ccc(Cl)cc2Cl)c(Cl)c1` [Oxiconazole nitrate], for the setting “m. mycetomatis hyphae”, the “% viability” value is listed as 0.8852%. Same read-out and setting: with `CC(C)(O)[C@H]1[C@@H]2OC(=O)[C@@H]1[C@]1(O)C[C@H]3O[C@]34C(=O)O[C@H]2[C@]14C` [ONC0002779, picrotin] the figure was 109.3%; with `CC(C)CC(N)C1(c2ccc(Cl)cc2)CCC1` (stereo not shown) [ONC0002665, bts54505], 62.54%.

Turning to `OC1(c2ccc(Cl)cc2)c2ccccc2C2=NCCN21` (stereo not shown) [ONC0005297, mazindol], the “% viability” value (m. mycetomatis hyphae) came to 110.5%. Same read-out and setting: the value for `OCC(Br)(Br)Br` [ONC0003374, 222tribromoethanol] was 70.94%; that for `CC(=O)O[C@H]1CC[C@@]2(C)C(=CC(=O)[C@@H]3[C@@H]2CC[C@]2(C)C(=O)CC[C@@H]32)C1` [ONC0002730, 7oxodehydroepiandrosterone acetate] was 95.04%. For `C=C(C)[C@@H]1[C@H]2OC(=O)[C@H]1[C@]1(O)C[C@H]3O[C@]34C(=O)O[C@H]2[C@]14C` [ONC0004797, picrotoxinin], for the setting “m. mycetomatis hyphae”, the “% viability” value is recorded as 48.22%. The same measure, in the same setting: the value for `Cc1ccccc1-n1c(CF)nc2ccc(N)cc2c1=O` [ONC0003405, afloqualone] was 71.52%.
